# Calls of active or inactive are those of the source.
# What was measured:
# [1] = small molecules captured by biotinylated probe aFSTL3 – biochemical, small-molecule microarray, fluorescence 635/667, stem cell growth factor project, primary screen (AID 1064); conditions: higher = more signal;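 also: measures binding of the biotinylated anti-FSTL3 antibody to printed compounds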
# [2] = binders from COS7 lysate, DM2A8 probe, primary screen, torsin A project, cell lysate, small-molecule microarray, fluorescence 635/667 (AID 1065); conditions: higher = more signal, COS7 lysate expressing mutant human TOR1A
# [3] = small molecules captured by biotinylated probe aFGF2 – biochemical, small-molecule microarray, fluorescence 635/667, stem cell growth factor project, primary screen (AID 1067); conditions: higher = more signal;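 also: measures binding of biotinylated aFGF2 protein to printed compounds on slides; z-score merges feature fluorescence and signal-to-noise across triplicate slides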
# [4] = small molecules captured by biotinylated probe aFGF10 – biochemical, small-molecule microarray, fluorescence 635/667, stem cell growth factor project, primary screen (AID 1071); conditions: higher = more signal;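 also: score merges 667 nm spot intensity and signal to noise from triplicate slides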
# [5] = molecular target: Neurogenic locus notch homolog protein 2 (Homo sapiens) (UniProt Q04721); assay: small molecules binding Notch2 protein – biochemical, small-molecule microarray, 635 nm fluorescence, stem cell growth factors, primary screen (AID 1073); conditions: higher = more signal
# Chain of Neurogenic locus notch homolog protein 2 (Homo sapiens) (Q04721 whole entry, looked up, canonical isoform): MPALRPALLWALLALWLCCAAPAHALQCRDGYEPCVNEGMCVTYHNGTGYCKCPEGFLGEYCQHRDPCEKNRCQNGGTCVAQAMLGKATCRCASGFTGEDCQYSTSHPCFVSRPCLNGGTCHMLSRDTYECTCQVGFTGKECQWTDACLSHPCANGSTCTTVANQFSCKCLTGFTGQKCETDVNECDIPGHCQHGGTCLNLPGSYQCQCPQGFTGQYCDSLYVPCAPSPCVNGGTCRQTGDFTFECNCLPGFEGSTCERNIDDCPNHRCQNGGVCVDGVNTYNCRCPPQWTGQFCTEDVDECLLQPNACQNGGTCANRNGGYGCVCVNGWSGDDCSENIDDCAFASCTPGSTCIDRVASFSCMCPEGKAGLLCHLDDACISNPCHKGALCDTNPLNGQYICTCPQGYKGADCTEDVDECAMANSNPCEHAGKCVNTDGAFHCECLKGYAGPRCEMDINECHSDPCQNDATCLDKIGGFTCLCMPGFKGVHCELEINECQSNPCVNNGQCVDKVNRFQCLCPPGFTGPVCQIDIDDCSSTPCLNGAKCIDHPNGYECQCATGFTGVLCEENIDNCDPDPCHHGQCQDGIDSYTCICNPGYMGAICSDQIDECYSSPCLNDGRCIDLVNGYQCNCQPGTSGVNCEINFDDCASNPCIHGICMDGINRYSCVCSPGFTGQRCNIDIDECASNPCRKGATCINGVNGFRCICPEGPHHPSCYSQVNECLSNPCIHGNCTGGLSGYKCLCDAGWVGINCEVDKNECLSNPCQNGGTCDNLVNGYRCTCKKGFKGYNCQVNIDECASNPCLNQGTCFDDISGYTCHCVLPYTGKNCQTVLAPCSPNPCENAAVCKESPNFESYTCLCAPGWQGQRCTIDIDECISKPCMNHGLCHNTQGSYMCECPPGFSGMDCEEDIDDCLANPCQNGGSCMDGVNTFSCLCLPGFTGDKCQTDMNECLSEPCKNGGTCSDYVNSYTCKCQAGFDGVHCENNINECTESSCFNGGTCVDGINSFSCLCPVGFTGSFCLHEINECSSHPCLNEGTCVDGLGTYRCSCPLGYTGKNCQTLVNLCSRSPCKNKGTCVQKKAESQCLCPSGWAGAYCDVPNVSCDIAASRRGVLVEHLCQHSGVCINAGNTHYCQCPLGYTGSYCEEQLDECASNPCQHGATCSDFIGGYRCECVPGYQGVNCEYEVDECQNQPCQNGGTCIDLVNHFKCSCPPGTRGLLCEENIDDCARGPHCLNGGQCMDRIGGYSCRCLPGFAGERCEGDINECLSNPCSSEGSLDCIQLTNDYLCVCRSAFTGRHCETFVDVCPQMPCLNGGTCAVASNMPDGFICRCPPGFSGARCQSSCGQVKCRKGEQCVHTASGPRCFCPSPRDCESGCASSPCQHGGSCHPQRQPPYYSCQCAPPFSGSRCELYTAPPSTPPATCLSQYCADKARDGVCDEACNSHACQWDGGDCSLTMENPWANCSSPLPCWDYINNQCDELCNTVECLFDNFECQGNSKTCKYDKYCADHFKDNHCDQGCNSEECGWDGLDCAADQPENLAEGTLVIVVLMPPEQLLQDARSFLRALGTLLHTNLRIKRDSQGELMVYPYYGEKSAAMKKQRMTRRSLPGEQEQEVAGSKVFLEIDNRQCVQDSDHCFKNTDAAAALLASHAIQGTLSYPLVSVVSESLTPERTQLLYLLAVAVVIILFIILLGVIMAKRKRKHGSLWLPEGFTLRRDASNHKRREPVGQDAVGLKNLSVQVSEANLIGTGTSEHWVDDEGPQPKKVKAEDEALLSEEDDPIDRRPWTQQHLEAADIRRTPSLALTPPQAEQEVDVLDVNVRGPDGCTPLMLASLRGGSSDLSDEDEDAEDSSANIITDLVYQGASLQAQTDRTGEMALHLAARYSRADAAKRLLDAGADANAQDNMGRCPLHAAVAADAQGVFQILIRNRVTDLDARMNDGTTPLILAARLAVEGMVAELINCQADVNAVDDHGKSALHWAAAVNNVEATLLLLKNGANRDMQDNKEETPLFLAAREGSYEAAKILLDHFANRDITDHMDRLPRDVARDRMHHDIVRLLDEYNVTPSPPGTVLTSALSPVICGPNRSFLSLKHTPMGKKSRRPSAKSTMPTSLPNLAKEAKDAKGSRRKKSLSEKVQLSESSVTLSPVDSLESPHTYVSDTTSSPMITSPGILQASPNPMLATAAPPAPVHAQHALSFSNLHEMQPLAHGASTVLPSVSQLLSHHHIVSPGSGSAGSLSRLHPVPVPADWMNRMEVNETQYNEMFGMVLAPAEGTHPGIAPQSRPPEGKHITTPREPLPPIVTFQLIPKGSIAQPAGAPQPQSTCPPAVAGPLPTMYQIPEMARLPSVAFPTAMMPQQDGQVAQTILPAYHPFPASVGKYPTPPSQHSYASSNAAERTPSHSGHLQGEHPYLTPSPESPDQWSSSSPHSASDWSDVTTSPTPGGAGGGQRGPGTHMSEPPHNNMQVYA
# [6] = molecular target: Pro-neuregulin-1, membrane-bound isoform (Homo sapiens) (UniProt Q02297); assay: small molecules binding neuregulin-1 protein – biochemical, small-molecule microarray, fluorescence 635/667, psychiatric disease protein project, primary screen (AID 1075); conditions: NRG1 binding, 635 nm fluorescence, higher = more signal;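 also: score combines 667 nm spot fluorescence with signal to noise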
# Chain of Pro-neuregulin-1, membrane-bound isoform (Homo sapiens) (Q02297 whole entry, looked up, the tested form may be a part, canonical isoform): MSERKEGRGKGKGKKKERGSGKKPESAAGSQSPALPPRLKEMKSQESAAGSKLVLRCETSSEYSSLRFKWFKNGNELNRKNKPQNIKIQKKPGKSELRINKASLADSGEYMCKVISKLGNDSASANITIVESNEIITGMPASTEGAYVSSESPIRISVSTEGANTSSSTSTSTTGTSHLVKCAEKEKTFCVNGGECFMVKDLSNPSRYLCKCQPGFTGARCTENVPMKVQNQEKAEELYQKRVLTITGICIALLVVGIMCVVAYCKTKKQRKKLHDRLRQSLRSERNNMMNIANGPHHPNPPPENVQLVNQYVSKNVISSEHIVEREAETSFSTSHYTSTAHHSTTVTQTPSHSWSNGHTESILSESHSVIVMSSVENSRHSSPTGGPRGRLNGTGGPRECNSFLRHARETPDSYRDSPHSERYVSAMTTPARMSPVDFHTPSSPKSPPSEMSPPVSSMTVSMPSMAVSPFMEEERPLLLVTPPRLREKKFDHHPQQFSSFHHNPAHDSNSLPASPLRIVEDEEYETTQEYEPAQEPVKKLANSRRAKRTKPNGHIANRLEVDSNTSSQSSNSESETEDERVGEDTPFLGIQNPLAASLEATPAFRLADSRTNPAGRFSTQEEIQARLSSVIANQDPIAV
# [7] = system: Neuregulin-1 EGF-like domain; assay: small molecules binding NRG1 EGF domain – biochemical, small-molecule microarray, 635 nm fluorescence, primary screen (AID 1081); conditions: higher = more signal;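 also: binding of the protein to compounds printed on small-molecule microarray slides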
# [8] = FRG1 expression reporter modulators in myotubes – cell-based, C2C12 myotubes, firefly/Renilla luciferase, luminescence, FRG1 inhibition for FSHD, primary screen (AID 1084); conditions: FRG1 promoter luciferase, higher = more signal, called active from +8 up or from −8 down
# [9] = small molecules captured by biotinylated probe aFST – biochemical, small-molecule microarray, fluorescence 635/667, stem cell growth factor project, primary screen (AID 1086); conditions: higher = more signal;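 also: score merges 667 nm fluorescence with signal-to-noise of each printed compound spot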
# [10] = binders of probe aHhip on microarray, primary screen, stem cell growth factor project, biochemical, small-molecule microarray, fluorescence 635/667 (AID 1087); conditions: higher = more signal;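 also: score merges spot fluorescence at 667nm with spot signal to noise ratio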
SMILES,composite z-score [1],composite z-score [2],composite z-score [3],composite z-score [4],composite z-score [5],composite z-score [6],composite z-score [7],z-score [8],composite z-score [9],composite z-score [10]
Cc1ccc(S(=O)(=O)N2C[C@@H](C(=O)O)[C@H](Sc3ccccc3)C[C@H]2c2ccccc2)cc1,0.265,0.57,0.172,1.15,1.61,1.3,1.12,-2.97 (inactive),1.56,-0.34
C#CCNCc1ccccc1,-0.443,0.0591,-0.114,0.227,0.461,-0.358,0.0262,0.938 (inactive),-0.115,-0.236
CCOC(=O)C1=CCC(c2ccc(F)cc2)N(S(=O)(=O)c2ccc(C)cc2)C1 (stereo not given),0.605,0.816,0.0198,-0.105,0.552,0.199,0.116,-2.7 (inactive),0.135,-0.226
CN(C)C(=O)[C@]1(Cc2ccccc2)N=C(c2ccc(OCCCO)cc2)O[C@@H]1c1ccccc1N=[N+]=[N-],0.303,0.746,0.0797,0.618,1.33,1.56,1.13,0.336 (inactive),0.532,0.0749
Cc1ccc(S[C@]2(C(=O)O)CC(=O)N(Cc3ccccc3C(F)(F)F)[C@@H]2c2ccc(CO)cc2I)cc1,-0.0699,0.979,-0.1,-0.0146,-1.23,0.695,0.559,0.371 (inactive),-0.387,-0.334
O=C1NC(=O)C2C1C=CC(C(O)C1CC=CCC1)N2Nc1ccccn1 (stereo not given),0.0882,0.922,0.135,0.938,1.2,-0.0625,1.11,0.845 (inactive),0.324,-0.445
COCCOC(=O)N1C(=O)[C@@]2(c3cc(C#CC4(O)CCCCCC4)ccc31)[C@H](C(=O)Nc1nc3ccccc3s1)[C@H]1C(=O)O[C@H](c3ccccc3)[C@H](c3ccccc3)N1[C@@H]2c1ccccc1OCCO,0.184,1.29,-0.0503,0.94,1,1.54,1.29,1.86 (inactive),0.461,-0.0618
CC(=O)NCCCC[C@@H]1NC(=O)[C@H]2C[C@@H](C(=O)O)[C@@H](c3ccc(O)cc3)N2C1=O,-0.0025,0.843,-0.0135,0.607,1.23,1.1,1.3,-0.316 (inactive),0.904,0.213
COCCOC(=O)N1C(=O)[C@@]2(c3ccccc31)[C@H](c1ccc(OCCO)cc1)N1[C@H](c3ccccc3)[C@H](c3ccccc3)OC(=O)[C@H]1[C@@H]2C(=O)N1CCc2cc(OC)c(OC)cc2C1,-0.128,0.974,0.123,1.15,1.33,1.29,1.28,-1.82 (inactive),0.799,0.176
O=C1C2C=CC(C(O)c3ccc(-c4ccccc4)s3)N(Nc3ccccc3)C2C(=O)N1c1ccccc1 (stereo not given),-0.288,-0.109,0.198,0.44,1.61,2,1.33,-2.89 (inactive),1.62,-0.0618
O=C1O[C@@H](c2ccccc2)[C@@H](c2ccccc2)N2[C@@H](c3ccccc3OCCO)[C@]3(C(=O)Nc4ccc(C#CC5(O)CCCCCC5)cc43)[C@@H](C(=O)N3CCN(c4ncccn4)CC3)[C@H]12,-0.002,0.432,0.0182,0.92,-0.116,0.893,1.2,-2.4 (inactive),-0.0815,-0.137
COCC(=C=CC[C@H](O)c1cccc(OCCO)c1)CCO,-0.44,-0.625,-0.0347,0.242,-0.137,1.12,0.711,1.02 (inactive),0.235,-0.0645
CC(C)=CCCC(C)=CC(O)C1C=CC2C(=O)N(c3ccccc3)C(=O)C2N1Nc1ccc(C(C)C)cc1 (stereo not given),-0.345,-0.687,0.0218,0.249,1.21,1.63,1.06,0.821 (inactive),1.07,-0.13
COCCCNC(=O)[C@@]1(Sc2ccc(C)cc2)CC(=O)N(Cc2ccccc2Cl)[C@@H]1c1ccc(CO)cc1,0.59,2.15,-0.119,0.429,0.307,1.14,0.938,-2.45 (inactive),0.393,-0.0645
COC(=O)[C@H](Cc1ccccc1)N[C@H](/C=C/C1CC1)[C@@H](O)Cc1ccccc1,0.128,0.1,-0.202,-0.471,-0.567,-0.0373,-0.626,-1.72 (inactive),-0.474,-0.132
O=C1NC(=O)C2C1C=CC(C(O)c1ccc(-c3ccccc3)s1)N2Nc1ccc(Cl)cc1Cl (stereo not given),0.0065,0.285,0.107,0.297,1.21,1.48,0.706,2.38 (inactive),1.16,-0.0645

# — PubChem BioAssay
